Measurements published in PubChem BioAssay AID602449 (Sanford-Burnham Center for Chemical Genomics, 2012).
About 5,000 (1.4%) of roughly 360,000 compounds were called active. The full list was thinned out, with actives kept by preference. A number with no mark means an inactive call.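 Rule for the calls: active = inhibition of 50% or more, scaled per plate between neutral and stimulator controls; inactive = the rest.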

Assay: mitochondrial permeability transition pore inhibitors, primary screen, biochemical, isolated mouse mitochondria, absorbance (AID 602449);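 note: 0% = DMSO wells given calcium and 100% = 1 mM EGTA wells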
Conditions: Ca2+ swelling absorbance, 30 min, at 10 µM, stronger effect = higher value
Compound `Cc1ccc(NC(=O)c2ccc(Oc3ncccn3)cc2)cc1` has an inhibition of 0.4%.
For `COc1cccc(CNc2ncc(-c3ccccc3)n2C)c1`, the inhibition was 2%.
`CCOC(=O)Nc1ccc2c(c1)N(C(=O)CCN1CCN(CCO)CC1)c1ccccc1CC2` showed an inhibition of 0.2%.
For `Cc1csc(NC(=O)CSc2nnc(-c3cccnc3)o2)n1`, the inhibition was -0.1%.
Work on `O=C(CSc1ccc(C(F)(F)F)cc1[N+](=O)[O-])NCCOc1ccccc1` yielded an inhibition of 18%.
With `O=C(NC(=S)N1CCCCC1c1cccnc1)c1ccccc1` (configuration not stated) the inhibition was -1.5%.
Compound `CC1(C(=O)NS(=O)(=O)c2cccc(F)c2)CCN1C(=O)Cc1cc(F)ccc1F` (configuration not stated) has an inhibition of -0.4%.
`O=C(O)Cc1ccc(NC(=O)Nc2cccc3ccccc23)cc1` showed an inhibition of 0.9%.
With `CCCCC(=O)NNC(=S)NC(=O)C(c1ccccc1)c1ccccc1` the inhibition was 69.1% (active).
In the case of `CN(Cc1cccnc1)C(=O)c1cc(COc2ccc3ncccc3c2)on1`, the inhibition is reported as 98.2% (active).
Work on `CC1(C)C2CCC1(CS(=O)(=O)NCCc1c[nH]c3ccccc13)C(=O)C2` (configuration not stated) yielded an inhibition of 0.4%.
For `Cc1c(C(=O)N2CCN(c3ccc(F)cc3)CC2)oc2c1C(=O)CCC2`, the inhibition was -1%.
In the case of `CCCCCCCCCCCCN1C(=O)CSC1c1cccnc1` (configuration not stated), the inhibition is reported as 62.4% (active).
With `CCc1nc2c(OCCOc3ccc(F)cc3)cccn2c1N(C)C(=O)c1ccccc1F` the inhibition was 0.6%.
`CCc1ccc(NC(=O)N[C@H](C(=O)O)C(C)CC)cc1` (some centres not stated) showed an inhibition of -1.3%.
Work on `O=C(O)CSC(NC(=O)c1cccnc1)(C(F)(F)F)C(F)(F)F` yielded an inhibition of -1.1%.
`O=C(COc1ccc(NC(=O)c2ccccc2[N+](=O)[O-])cc1)c1ccc(F)cc1` showed an inhibition of -1.1%.
In the case of `Cc1nnc(NC(=O)Nc2ccc(Cl)c(Cl)c2)s1`, the inhibition is reported as 88.5% (active).
For `O=C(NNC(=O)c1ccc(-c2ccccc2)cc1)Nc1ccccc1`, the inhibition was 2.8%.
Work on `CCCCOC(=O)c1[nH]c(C)c(C(=O)OC)c1C` yielded an inhibition of 1.6%.
With `O=C(NC(=O)c1cc(OCC(F)(F)F)ccc1OCC(F)(F)F)Nc1ccccc1` the inhibition was 12.2%.
With `CC/C(O)=C1\C(=O)CC(C)(C)CC1=NCCc1nc2ccccc2[nH]1` the inhibition was -1.5%.
For `CN(c1ccccc1)S(=O)(=O)c1cccc(NC(=O)Cc2ccc(Cl)cc2)c1`, the inhibition was 61.7% (active).
`Cc1ccc(C)c(NC(=O)COC(=O)Cn2c(C)csc2=O)c1` showed an inhibition of -0.7%.
In the case of `Cc1ccc(C(=O)N2CCN(C3CCCCC3)CC2)s1`, the inhibition is reported as -0.6%.
In the case of `COC(=O)c1sccc1NS(=O)(=O)c1ccc(F)cc1F`, the inhibition is reported as 1.6%.
`COc1cccc(C(C(=O)NC2CCCC2)N(C(=O)c2ccco2)c2cccc(C(C)=O)c2)c1OC` (configuration not stated) showed an inhibition of -2.4%.
Work on `CCOC(=O)N1CCN(C(=O)C2CCCN(c3ncnc4c3sc3cccc(F)c34)C2)CC1` (configuration not stated) yielded an inhibition of 20.7%.
Work on `Cc1cc(C(=O)OCC(=O)NCc2ccco2)c(C)n1-c1ccccc1` yielded an inhibition of -0.8%.
In the case of `O=C(OCC(=O)N1CCCCCC1)c1cccc(Cl)c1Cl`, the inhibition is reported as 3.6%.
For `O=S1(=O)CC(N2CCC(Cc3ccccc3)CC2)CN1Cc1ccccc1` (configuration not stated), the inhibition was 0.9%.
`c1ccc2c(C[n+]3csc4ccccc43)cccc2c1` showed an inhibition of -1.7%.
For `COc1cccc(CNc2nc(NCc3ccccc3OC)nc3ccsc23)c1`, the inhibition was 94.6% (active).
For `O=C(OC1CC2CC1[C@H]1CCCCN1C2=O)N1CCOCC1` (some centres not stated), the inhibition was -3%.
`CCCN(CC1COc2ccccc2O1)C(=S)Nc1ccc(C)cc1` (configuration not stated) gave an inhibition of 2.3%.
For `CCOc1ccc(S(=O)(=O)NCCCn2ccnc2)cc1NC(C)=O`, the inhibition was -0.5%.
Work on `CCn1nnc(NC(=O)c2c(OC)cccc2OC)n1` yielded an inhibition of -1%.
Compound `Cc1cc(C(=O)O)c(S(C)(=O)=O)s1` has an inhibition of 0%.
Compound `O=S(=O)(Nc1cccc(-c2ccc(N3CCOCC3)nn2)c1)c1ccc(Cl)c(Cl)c1` has an inhibition of -0.6%.
For `CCNCCC(=O)N1c2ccccc2Sc2ccc(NC(=O)OCC)cc21`, the inhibition was 75.6% (active).
For `O=C(NCCc1ccccn1)c1ccc(COc2ccccc2)o1`, the inhibition was -1.4%.
`CCCS(=O)(=O)NC(=O)C1(C)CCCN(C(=O)c2ccnc(Cl)c2)C1` (configuration not stated) gave an inhibition of -0.3%.
For `COC(=O)c1cccc(-n2[nH]nnc2=S)c1`, the inhibition was 0.4%.
Compound `O=S(=O)(O)c1cc2onnc2c2ccccc12` has an inhibition of 0.1%.
Compound `O=C(COc1ncnc2ccccc12)NC(=O)NCc1ccccc1` has an inhibition of -0.1%.
For `C=CC[n+]1c(-c2ccc(C)cc2)csc1NNC(=O)Nc1ccccc1`, the inhibition was 86.7% (active).
In the case of `COc1ccc(S(=O)(=O)N2CCC(C(=O)NCCC(=O)Nc3ccccc3OC)CC2)cc1`, the inhibition is reported as 1%.
For `CCCc1nc(N)nc2c1C(=O)CC(C)(C)C2`, the inhibition was -2.5%.
`CN(Cc1c(F)cccc1Cl)S(=O)(=O)c1cccs1` showed an inhibition of -1.8%.
Work on `Cn1c(N2CCOCC2)c(C=O)c2ccccc21` yielded an inhibition of -0.1%.
With `COc1cc(NS(=O)(=O)c2ccc(NC(C)=O)cc2)cc(OC)c1` the inhibition was 54% (active).
Work on `CN1CCN(CCNC(=O)Nc2ccccc2[N+](=O)[O-])CC1` yielded an inhibition of -0.3%.
Work on `CCOc1cc(-c2noc(CCCC(=O)NC3CCCCC3)n2)ccc1OC` yielded an inhibition of 0.3%.
`Fc1ccc2nc(Nc3nc4c(s3)CCCC4)sc2c1` gave an inhibition of 5.3%.
In the case of `CCCc1nc2c(c(=O)c3ccccc3n2C)c(=O)n1C1CCCCCC1`, the inhibition is reported as 77.9% (active).
Work on `C[C@H](CO)N1C[C@H](C)[C@@H](CN(C)C(=O)NC2CCCCC2)Oc2ccc(NC(=O)c3ccncc3)cc2C1=O` yielded an inhibition of -0.8%.
For `Cc1cc(Cl)ccc1NC(=S)NCCCN1CCCC1=O`, the inhibition was 0.5%.
For `Cc1cc([N+](=O)[O-])c(NC2CCCCC2)c([N+](=O)[O-])c1`, the inhibition was 0.6%.
With `CC(=O)c1ccc(NC(=O)Nc2ccc([N+](=O)[O-])cc2C)cc1` the inhibition was 94.4% (active).
For `Cc1nc2c(OCc3ccc(Cl)cc3)cccn2c1N(C)Cc1cccs1`, the inhibition was 79.6% (active).
For `O=C(CSc1nnc(-c2cccs2)n1Cc1ccco1)c1ccc2c(c1)OCO2`, the inhibition was -1.2%.
Work on `CCN1CCN(Cc2c(O)ccc3c(=O)c(-c4ccc(OC)c(OC)c4)c(C(F)(F)F)oc23)CC1` yielded an inhibition of -2%.
